# Data taken from PubChem BioAssay (NCATS).
# Results filed as inconclusive are left out. Active and inactive are the calls of the source. Calls follow the shape of the dose curve; as a rule, active = well fitted cell-killing curve with a large enough effect; inconclusive = small, poorly fitted or top-dose-only effect, or effect the other way; inactive = flat fitted curve, though single readings scatter.
# Test system: OV90
# Assay: Primary qHTS to identify gynecologic anti-cancer compounds using libraries of approved drugs and bioactive compounds (AID 1345084); also: nearly all actives have a fitted effect of over 55% in size
# Conditions: Gynecologic cancer cell panel viability, ATPlite luminescence, 48 h; series mostly up to 57.5 µM; activity change, negative = cytotoxicity: at the top concentration
# Procedure, shortened: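 Measured: luminescence after ATPlite addition (15 min, RT). Exposure: 48 h, 37 C, 5% CO2.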
# % is scaled to controls: 0 for no effect and ±100 for the full control effect.
row,Compound,"activity change, negative = cytotoxicity"
1,O=C(/C=C/c1ccc(O)cc1)O[C@H]1[C@@H]2C=CO[C@@H](O[C@@H]3O[C@H](CO)[C@@H](O)[C@H](O)[C@H]3O)[C@@H]2[C@@]2(CO)O[C@@H]12,-1.73% [at 25.3 µM] (inactive)
2,COCCN(C)Cc1ccc2nc3sc(C(=O)N(C)C4CCCCC4)cn3c2c1,4.4% (inactive)
3,CC12CCC3c4ccc(O)cc4CCC3C1CCC2OC1OC(C(=O)O)C(O)C(O)C1O (centres undefined),14.2% (inactive)
4,COc1cc(CCc2ccccc2)c(C(=O)O)c2c1CC(C(C)(C)O)O2 (centres undefined),9.99% [at 38.5 µM] (inactive)
5,OCc1ccccc1O[C@@H]1O[C@H](CO)[C@@H](O)[C@H](O)[C@H]1O,5.37% (inactive)
6,CC/C=C\C[C@H]1C(=O)C=C[C@@H]1CCCCCCCC(=O)O,5.24% (inactive)
7,CC(NC(=O)CC(=O)O)c1nc2ccccc2c(=O)[nH]1 (centres undefined),4.55% (inactive)
8,C[C@@H]1CC[C@]2(C(=O)O)CC[C@]3(C(=O)O)C(=CCC4[C@@]5(C)CC[C@H](O[C@@H]6O[C@@H](C)[C@H](O[C@@H]7O[C@H](CO)[C@@H](O)[C@H](O)[C@H]7O)[C@@H](O)[C@H]6O)C(C)(C)C5CC[C@]43C)C2[C@H]1C (some centres undefined),0.433% [at 25.3 µM] (inactive)
9,COc1ccc(C)c2sc(NC(=O)c3ccncc3)nc12,-8.01% (inactive)
10,NCCOCCOCCNC(=O)Cc1ccc(Nc2nc(NCc3ccc(F)cc3)nc(NCC3CCCCC3)n2)cc1,18.5% (inactive)
11,Nc1nonc1C(=Nc1ccc(F)c(Cl)c1)NO,-5.25% (inactive)
12,CNC(=O)c1ccc2cc([C@@]3(O)CCn4cncc43)ccc2c1,18.7% (inactive)
13,O=C1NCc2nc3ccccc3c(=O)n2C1Cc1c[nH]c2ccccc12 (centres undefined),9.42% [at 38.5 µM] (inactive)
14,CCCCCCc1cccc(NC(=O)[C@H](N)CCP(=O)(O)O)c1,3.38% [at 11.6 µM] (inactive)
